Laboratory results: PubChem BioAssay (Tox21)
Records with an inconclusive call do not appear. Where a structure was tested more than once in an assay, its records may differ in their call. Active and inactive are the calls of the source. Calls come from the whole dose curve; as a rule, active = well fitted cell-killing curve with a large enough effect in the repeat runs; inconclusive = weak or mixed curves, or effect the other way; inactive = flat fitted curve, though single readings scatter.

Experiment: qHTS assay to identify small molecule agonists of the sonic hedgehog signaling (Shh) pathway - cell viability counter screen (AID 1259366); note: nearly all actives have a fitted effect of over 50% in size
Settings: NIH/3T3 Gli1-Luc viability, CellTiter-Fluor, 24 h; series mostly up to 92.4 µM; viability change, negative = cytotoxic: at the top concentration
Text: National Center for Advancing Translational Sciences [NCATS]
NIH Chemical Genomics Center [NCGC]
U.S. Environmental Protection Agency [EPA]
National Institutes of Environmental Health Sciences [NIEHS]
National Toxicology Program [NTP]
U.S. Food and Drug Administration [FDA]
The sonic hedgehog (Shh) pathway is essential for normal embryonic development. Dysregulation of the Shh pathway can cause severe developmental defects in organs. Therefore chemicals that interfere with the pathway are potential developmental toxicants. A cell line designated 3T3Gli1-Luc (DMB/OARSA/CFSAN/FDA, Laurel, MD), a NIH/3T3 derived clone containing stably integrated Gli1-Luc reporter is used to detect chemical interference of the Shh pathway, by changes in the expression of the firefly Luc gene under the control of the Gli1 transcriptional response element. This cell line was used to screen Tox21 libraries for identifying and prioritizing the potential developmental toxicants that interfere Shh pathway. The cytotoxicity of the compounds was tested in parallel by measuring the cell viability using CellTiter-Fluor assay system (Promega, Madison, WI) in the same wells.
Tox21 Assay Protocol Summary:
3T3 Gli1-Luc cells were dispensed at 2,000 per well in 5uL of culture medium into white solid bottom 1536-well plates (Greiner Bio-One, Monroe, NC) using a Multidrop Combi (Thermo Scientific, Waltham, MA) dispenser. The assay plates were incubated at 37 C and 5% CO2 for 4hr, and then 23nL of compounds dissolved in DMSO and positive control were transferred using a Pintool station (Wako, San Diego, CA). The assay plates were incubated at 37C and 5% CO2 for 24hr. For viability read, after 23hr of compound treatment, 1uL of CellTiter-Fluor reagent (Promega Corporation, Madison, WI) was added to each well of the assay plates using Flying Reagent Dispenser (FRD, Aurora Discovery, San Diego, CA) and incubated the assay plates at 37C for 1hr. The fluorescence signal was quantified using a ViewLux plate reader (Perkin Elmer, Shelton, CT).
% is set by controls: 0 for no effect and ±100 for the full control effect; potency is the fitted concentration of half-maximal effect.

Compound	viability change, negative = cytotoxic	Potency
CN(C)c1ccc(C2(c3ccc(N(C)C)cc3)OC(=O)c3cc(N(C)C)ccc32)cc1	11.6% (inactive)	–
O=c1[nH]cnc2nc[nH]c12	6.23% [at 42.5 µM] (inactive)	–
CN(C/C=C/C#CC(C)(C)C)Cc1cccc2ccccc12	1.1% [at 42.5 µM] (inactive)	–
CCC(N)(CO)CO	-0.45% (inactive)	–
[Cl][Au]([Cl])[Cl]	–	3.86 µM (active)
Cc1onc(-c2ccccc2Cl)c1C(=O)N[C@@H]1C(=O)N2[C@@H]1SC(C)(C)[C@@H]2C(=O)O	4.08% [at 42.5 µM] (inactive)	–
CCCCC(CC)COC(=O)c1ccccc1C(=O)O (stereo not given)	1.5% (inactive)	–
CC/C(=C(\c1ccc(O)cc1)c1ccc(OCCN(C)C)cc1)c1ccccc1	–	21.7 µM (active)
CS(=O)(=O)CCNCc1ccc(-c2ccc3ncnc(Nc4ccc(OCc5cccc(F)c5)c(Cl)c4)c3c2)o1	-23.2% [at 42.5 µM] (inactive)	–
CSc1cnc(C)cn1	2.04% [at 240 µM] (inactive)	–
O=C(NO)C1(NS(=O)(=O)c2ccc(Oc3ccc(F)cc3)cc2)CCOCC1	-2.31% (inactive)	–
CCC(Cl)C(Cl)C(Cl)CC(Cl)C(Cl)C(C)Cl (stereo not given)	5.72% (inactive)	–
Oc1ccc(C2(c3ccc(O)cc3)CC3CC2C2CCCC32)cc1 (stereo not given)	–	58.7 µM (active)
O=C1c2ccccc2Cc2ccccc21	–	6.91 µM (active)
O=C(N/N=C/c1ccccc1O)c1ccncc1	6.59% [at 42.5 µM] (inactive)	–
CCN(C(=O)N(CC)c1ccccc1)c1ccccc1	-9.12% (inactive)	–
CCCC(c1cc(C(C)(C)C)c(O)cc1C)c1cc(C(C)(C)C)c(O)cc1C	–	22 µM (active)
O=C(OCC(COC(=O)c1ccccc1)(COC(=O)c1ccccc1)COC(=O)c1ccccc1)c1ccccc1	-5.91% (inactive)	–
CCCCCCCCCCCCCCCCCC[N+](C)(C)Cc1ccccc1	–	24.6 µM (active)
Oc1cccc(-c2c3nc(c(-c4cccc(O)c4)c4ccc([nH]4)c(-c4cccc(O)c4)c4nc(c(-c5cccc(O)c5)c5ccc2[nH]5)CC4)C=C3)c1	–	13.3 µM (active)

Compound	viability change, negative = cytotoxic	Potency
Cc1cc(N)c(S(=O)(=O)O)cc1Cl	1.3% (inactive)	–
CCN(CCC#N)c1ccc(N=Nc2c(Cl)cc([N+](=O)[O-])cc2Cl)cc1	-28.6% (inactive)	–
Cc1onc(-c2c(Cl)cccc2Cl)c1C(=O)N[C@@H]1C(=O)N2[C@@H]1SC(C)(C)[C@@H]2C(=O)O	-7.31% [at 42.5 µM] (inactive)	–
O=C(Oc1cccc2cccnc12)c1ccccc1	–	1.5 µM (active)
CSc1ccc(/C=C2/C(C)=C(CC(=O)O)c3cc(F)ccc32)cc1	-18.9% [at 42.5 µM] (inactive)	–
CCCN(CCC)c1c([N+](=O)[O-])cc(C(F)(F)F)c(N)c1[N+](=O)[O-]	–	48.4 µM (active)
CCCCCCCCCCCCCCCS(=O)(=O)Oc1ccccc1	11.2% [at 42.5 µM] (inactive)	–
NC(=O)C1(N2CCCCC2)CCN(CCCN2c3ccccc3CCc3ccc(Cl)cc32)CC1	–	23.7 µM (active)
C=C(C)C(=O)OCC[N+](C)(C)C	-14.6% (inactive)	–
NNc1nc(-c2ccc([N+](=O)[O-])cc2)cs1	-29.1% (inactive)	–
Clc1ccc(C(Cn2ccnc2)OCc2ccc(Sc3ccccc3)cc2)c(Cl)c1 (stereo not given)	1.66% [at 42.5 µM] (inactive)	–
CN(C)c1ccc(SC#N)cc1	-2.37% (inactive)	–
CCCCCCCC[N+](CCCCCCCC)(CCCCCCCC)CCCCCCCC	–	17.2 µM (active)
CCCCCCCCOc1ccccc1C(=O)Nc1ccc(C(=O)OCC[N+](C)(CC)CC)cc1	-2.33% [at 42.5 µM] (inactive)	–
CN(C)[C@@H]1C(=O)C(C(N)=O)=C(O)[C@@]2(O)C(=O)C3=C(O)c4c(O)cccc4C[C@H]3C[C@@H]12	14.6% [at 42.5 µM] (inactive)	–
COc1cc(-c2nc(NC(=O)c3cc4cc(C)cc(C)c4n3CC(=O)O)sc2CCC2CCCCC2)c(OC)cc1Cl	24.2% (inactive)	–
CC(C)(C)c1ccc(C(=O)CCCN2CCC(OC(c3ccccc3)c3ccccc3)CC2)cc1	–	26.6 µM (active)
Cc1cccc(S(=O)(=O)O)c1C	-4.81% (inactive)	–
Oc1ccc(Cl)cc1Sc1cc(Cl)ccc1O	–	30.6 µM (active) and inactive
O=CC=C(c1ccccc1)c1ccccc1	–	49 µM (active)
